Among all 96,000 compounds or so, about 20,000 (21%) were called active. A selection follows. Unmarked numbers belong to inactive results.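 Rule for the calls: active = CYP2C19 inhibition above a set limit at 5 µM in the primary screen (cut at about 50% in these data); inactive = the rest.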
The molecules below were run against Cytochrome P450 2C19 (Homo sapiens) (UniProt P33261) (assay: blockers of cytochrome P450 2C19 activity – biochemical, luminescence, ADME assay, primary screen (AID 778;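 note: plate controls were negative control wells for no effect and 2.5 mM tranylcypromine positive control for full effect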)). Conditions: CYP2C19 Supersomes, luciferin-H EGE luminescence, 30 min; at 5 µM; stronger effect = higher value.
Chain of Cytochrome P450 2C19 (Homo sapiens) (P33261 whole entry, looked up): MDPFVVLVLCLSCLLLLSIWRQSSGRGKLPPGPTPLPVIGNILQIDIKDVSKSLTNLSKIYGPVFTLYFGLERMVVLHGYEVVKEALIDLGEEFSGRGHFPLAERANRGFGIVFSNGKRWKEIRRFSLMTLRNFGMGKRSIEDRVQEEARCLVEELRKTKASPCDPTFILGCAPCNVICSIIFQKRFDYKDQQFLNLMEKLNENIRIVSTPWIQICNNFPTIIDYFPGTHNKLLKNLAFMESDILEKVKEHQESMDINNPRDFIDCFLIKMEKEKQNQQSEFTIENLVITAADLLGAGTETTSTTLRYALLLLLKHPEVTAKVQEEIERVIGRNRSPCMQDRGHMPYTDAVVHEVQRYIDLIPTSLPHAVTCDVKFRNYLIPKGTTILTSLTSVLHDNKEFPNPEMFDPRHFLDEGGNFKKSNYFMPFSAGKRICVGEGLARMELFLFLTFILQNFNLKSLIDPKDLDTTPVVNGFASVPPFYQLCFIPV

Row | SMILES | inhibition
1 | O=C(CSCc1ccccc1)N1CCc2ccccc21 | 51.6% (active)
2 | COc1ccccc1CNC(=O)C1CCCN(S(=O)(=O)c2cccc3cccnc23)C1 (stereo unspecified) | 16%
3 | Nc1nnnn1/N=C/c1cccs1 | 1.7%
4 | CS(=O)(=O)c1ccc2nc(NC(=O)CN3CCCCCC3)sc2c1 | -6%
5 | CC(NC(=O)c1cc(-c2ccccc2)on1)c1ccccc1 (stereo unspecified) | 13%
6 | CC(C)Cc1nc(N2CCOCC2)c(C#N)c2c1CCC2 | 39.8%
7 | COC(=O)C1=C(N)Oc2cc(C)oc(=O)c2C1c1cccnc1 (stereo unspecified) | 38.3%
8 | Cn1nc([N+](=O)[O-])nc1Sc1ccc(C(C)(C)C)cc1 | 97.1% (active)
9 | N#CC1=C(SCc2ccccc2)NC(=O)C(C#N)C12CCCC2 (stereo unspecified) | 63.9% (active)
10 | COc1ccc(NS(=O)(=O)c2ccc(NC(=S)NC(=O)CC(C)C)cc2)cc1 | 25.1%
11 | COc1ccccc1N=C1SC(C)CN1C(=O)C1CCC1 (stereo unspecified) | -1.1%
12 | CS(=O)(=O)N1CCCC(C(=O)N2CCOCC2)C1 (stereo unspecified) | -12.2%
13 | O=C(C1CCN(S(=O)(=O)c2cnc[nH]2)CC1)N1CCN(Cc2ccc3c(c2)OCO3)CC1 | 11.6%
14 | S=c1[nH]nc(-c2ccc(Cl)cc2)n1CC1CCCO1 (stereo unspecified) | 41.3%
15 | N#C/C(=C/c1ccc(Cl)cc1)NC(=O)c1ccccc1 | 3.3%
16 | CN(C(=O)CSc1nc(C2CC2)nc2ccccc12)c1nc(-c2ccccc2)cs1 | 12.3%
17 | CCOC1CCCCC1NS(=O)(=O)c1ccc(Cl)cc1 (stereo unspecified) | 69.5% (active)
18 | CCn1c(C)nc2cc(C(=O)NNS(=O)(=O)c3ccc(C)cc3C)ccc21 | 1.5%
19 | CCC(C(=O)NC1CCCC1)N(C(=O)c1snc(C(N)=O)c1N)c1ccc2c(c1)OCCO2 (stereo unspecified) | -2.4%
20 | Fc1ccc2nc(N3CCCCC3)sc2c1 | 39.9%
21 | O=C(NCc1ccco1)C1(c2ccc(Cl)cc2)CCCC1 | 39.8%
22 | CCOc1ccc(N=C2SC(C(=O)O)CC(=O)N2C)cc1 (stereo unspecified) | 1.7%

Row | SMILES | inhibition
23 | COc1cc(/C=N/NC(=O)Nc2ccccc2)ccc1OCCOc1ccccc1C | 4.8%
24 | Cc1sc(NC(=S)NC(=O)c2cccs2)nc1-c1ccc(CC(C)C)cc1 | 4.5%
25 | Oc1ccc2nc(Cc3ccccc3)[nH]c2c1 | 23.6%
26 | O=C1c2ccccc2C(=O)N1CCC(c1ccccc1)c1ccco1 (stereo unspecified) | 22.9%
27 | CS(=O)(=O)N(CC(=O)Nc1ccc(Cl)c(Cl)c1)C1CCCCC1 | 60.7% (active)
28 | CC(=O)Nc1ccc(NC(=O)CSCc2cnn(-c3ccccc3)c2-n2cccc2)cc1 | 92.4% (active)
29 | Cc1cc(-n2nc(C)cc2C)n2nc(C)c(-c3ccccc3)c2n1 | 21.4%
30 | CCc1nnc(NC(=O)CSc2nnc(COc3ccc(C#N)cc3)n2-c2ccccc2)s1 | 4.5%
31 | Cc1c(NC(=O)C(C)OC(=O)c2cc3c4ccccc4n(C)c3s2)c(=O)n(-c2ccccc2)n1C (stereo unspecified) | 3.3%
32 | CC(C)OCCCNC(=O)CNC(=O)c1cccs1 | 14%
33 | CCC1=C/C(=C\c2ccc3c(c2)OCO3)C(=O)S1 | 43.8%
34 | COc1ccc2[nH]c3ccc(OC)cc3c2c1 | 29.9%
35 | CCOc1cc(/C=N/n2cnnc2)c(Br)cc1O | 5.4%
36 | Cc1cccc(N2CCN(C(c3ccccc3)c3nnnn3CC3CCCO3)CC2)c1C (stereo unspecified) | 12.7%
37 | Cc1nn(-c2ccccc2)c2[nH]c(C(F)(F)F)cc(=O)c12 | -2.2%
38 | O=C(Nc1ccccc1)O/N=C1\CCCCC1c1ccc([N+](=O)[O-])cc1[N+](=O)[O-] (stereo unspecified) | 36.8%
39 | CC(=O)Nc1ccc(S(=O)(=O)Nc2ccc(N3CCOCC3)c(F)c2)cc1 | 93.5% (active)
40 | CCS(=O)(=O)n1nc(-c2ccc(OC)cc2)nc1SC | 46%
41 | CSc1ccc(Cl)c(C(=O)OCC(=O)N2CC(C)OC(C)C2)c1 (stereo unspecified) | 12.4%
42 | COc1ccc(CN2CCCCC2C)cc1OC (stereo unspecified) | 3%
43 | C=CCn1c(SCC(=O)NCc2ccccc2)nnc1-c1cc(Br)ccc1O | 91.6% (active)
44 | Cc1nc(SCC(=O)N2CC(=O)Nc3ccccc32)c2c(C)c(C)sc2n1 | 49.9%

Row | SMILES | inhibition
45 | O=C(CN1C(=O)NC(Cc2ccccc2)(Cc2ccccc2)C1=O)NCC1CCCCC1 | 41.6%
46 | Cc1c(NC(=O)CSc2cccc3cccnc23)c(=O)n(-c2ccccc2)n1C | -13.9%
47 | Cc1nc(SCC(=O)Nc2cc(C)on2)c2c3c(sc2n1)CCCC3 | 7%
48 | O=C(N/N=C\c1ccc(-c2ccc(Cl)c(Cl)c2)o1)C(=O)N1CCCC1 | 16.3%
49 | CN1CCN(CC(=O)C23CC4CC(CC(C4)C2)C3)CC1 | 12%
50 | COc1ccc(C2OC(=O)CC2C(=O)NC(C)C)cc1 (stereo unspecified) | 19.5%
51 | O=C(CN1CCOCC1)Nc1c2c(nc3c1CCC3)CCC2 | -3%
52 | CCc1ccccc1NC(=O)c1cccs1 | -1%
53 | C=CCn1c(SCn2nnc3ccccc3c2=O)nnc1-c1ccc(Cl)cc1 | 87.2% (active)
54 | Cc1nnc(SCC(=O)Nc2ncc3c(n2)CC(C)(C)CC3=O)s1 | 1.5%
55 | Cc1ccc(-c2csc(-c3c[nH]c4ccccc34)n2)cc1 | -2.4%
56 | Cc1ccc(-n2c(=O)c(C#N)cc3c(=O)n4ccccc4nc32)cc1C | 6.5%
57 | COc1ccc(N(C(=O)c2cccnc2)S(=O)(=O)c2ccc3c(c2)n(C)c(=O)n3C)cc1 | 57.8% (active)
58 | CCCSC(=S)NC1CCS(=O)(=O)C1 (stereo unspecified) | 13.9%
59 | CCOC(=O)C1CCCN(C(=O)CN(c2ccc(OC)cc2)S(=O)(=O)c2c(C)noc2C)C1 (stereo unspecified) | 12.3%
60 | Cc1ccc(CNC(=O)CN2CCN(Cc3ccc(Cl)cc3)C2=O)cc1 | 15.1%
61 | CCSc1nc(=S)n(CC)c(C)c1C(C)=O | -23.9%
62 | Fc1ccc(N2CCN(Cc3cnc(Oc4ccc(Br)cc4)s3)CC2)cc1 | 2.8%
63 | O=C(CN1CCN(c2ccccc2F)CC1)c1ccc2c(c1)OCO2 | 67.3% (active)
64 | CCOC(=O)N1CCN(Cc2oc(CO)cc(=O)c2O)CC1 | 5.4%
65 | COc1ccc(OC)c(C(=O)c2coc3ccc(O)c(CN4CCOCC4)c23)c1 | 52.4% (active)
66 | NC(=S)c1ccc(C(N)=S)o1 | 60.2% (active)

Reference: PubChem BioAssay AID778 (Sanford-Burnham Center for Chemical Genomics, 2007)
